According to the supplement of paper PMC8728848:
About 410 targets per protein were measured; listed, in parts, are those with the strongest signals and a random draw of the rest.

Columns and labels:
Assay in all cases: glycan array binding signal (z-score within array); higher = stronger binding
Conditions in all cases: glycan notation: IUPAC condensed, linker removed
[1] = biological target: GalNAc(b1-4)Gal(b1-4)Glc
Outline: (§1)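 Glycan array data were curated from 3228 arrays in the Consortium for Functional Glycomics database and kept only where the protein sequence was available. Glycan names were converted to IUPAC-condensed notation, and columns mapping to the same glycan were averaged. The binding signal is a within-array Z-score, averaged across arrays of the same protein sequence at different concentrations or buffers and across linkers. Negative Z-scores can be read as non-binding.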

[2] = biological target: GalNAc(b1-4)GlcNAc
Outline: as §1

[3] = biological target: Glc(a1-6)Glc(a1-6)Glc(a1-6)Glc
Outline: as §1

[4] = biological target: GlcNAc(b1-2)Gal(b1-3)GalNAc
Outline: as §1

[5] = biological target: GlcNAc(b1-3)Gal(b1-4)GlcNAc(b1-3)Gal(b1-4)GlcNAc(b1-3)Gal(b1-4)GlcNAc(b1-2)Man(a1-3)[GlcNAc(b1-3)Gal(b1-4)GlcNAc(b1-3)Gal(b1-4)GlcNAc(b1-3)Gal(b1-4)GlcNAc(b1-2)Man(a1-6)]Man(b1-4)GlcNAc(b1-4)[Fuc(a1-6)]GlcNAc
Outline: as §1

[6] = biological target: GlcNAc(b1-3)Gal(b1-4)GlcNAc(b1-3)Gal(b1-4)GlcNAc(b1-3)Gal(b1-4)GlcNAc(b1-2)[GlcNAc(b1-3)Gal(b1-4)GlcNAc(b1-3)Gal(b1-4)GlcNAc(b1-3)Gal(b1-4)GlcNAc(b1-6)]Man(a1-6)[GlcNAc(b1-3)Gal(b1-4)GlcNAc(b1-3)Gal(b1-4)GlcNAc(b1-3)Gal(b1-4)GlcNAc(b1-2)Man(a1-3)]Man(b1-4)GlcNAc(b1-4)[Fuc(a1-6)]GlcNAc
Outline: as §1

[7] = biological target: GlcNAc(b1-3)Gal(b1-4)GlcNAc(b1-3)Gal(b1-4)GlcNAc(b1-3)Gal(b1-4)GlcNAc(b1-3)Gal(b1-4)GlcNAc(b1-2)[GlcNAc(b1-3)Gal(b1-4)GlcNAc(b1-3)Gal(b1-4)GlcNAc(b1-3)Gal(b1-4)GlcNAc(b1-3)Gal(b1-4)GlcNAc(b1-6)]Man(a1-6)[GlcNAc(b1-3)Gal(b1-4)GlcNAc(b1-3)Gal(b1-4)GlcNAc(b1-3)Gal(b1-4)GlcNAc(b1-3)Gal(b1-4)GlcNAc(b1-2)Man(a1-3)]Man(b1-4)GlcNAc(b1-4)[Fuc(a1-6)]GlcNAc
Outline: as §1

[8] = biological target: GlcNAc(b1-3)GalNAc
Outline: as §1

[9] = biological target: GlcNAc(b1-3)Man
Outline: as §1

[10] = biological target: GlcNAc(b1-3)[GlcNAc(b1-6)]GalNAc
Outline: as §1

[11] = biological target: GlcNAc(b1-4)GlcNAc(b1-4)GlcNAc(b1-4)GlcNAc(b1-4)GlcNAc(b1-4)GlcNAc
Outline: as §1

[12] = biological target: Kdn(a2-3)Gal(b1-3)GlcNAc
Outline: as §1

[13] = biological target: Man(a1-2)Man(a1-3)Man
Outline: as §1

[14] = biological target: Neu5Ac(a2-3)Gal(b1-4)GlcNAc(b1-2)Man(a1-3)[Neu5Ac(a2-3)Gal(b1-4)GlcNAc(b1-2)Man(a1-6)]Man(b1-4)GlcNAc(b1-4)GlcNAc
Outline: as §1

[15] = biological target: Neu5Ac(a2-3)Gal(b1-4)GlcNAc(b1-3)Gal(b1-3)GlcNAc
Outline: as §1

[16] = biological target: Neu5Ac(a2-3)Gal(b1-4)GlcNAc(b1-3)Gal(b1-4)GlcNAc
Outline: as §1

[17] = biological target: Neu5Ac(a2-3)Gal(b1-4)GlcNAc(b1-3)GalNAc
Outline: as §1

[18] = biological target: Neu5Ac(a2-3)Gal(b1-4)[Fuc(a1-3)]GlcNAc(b1-6)[Gal(b1-3)]GalNAc
Outline: as §1

[19] = biological target: Neu5Ac(a2-3)[GalNAc(b1-4)]Gal(b1-4)GlcNAc(b1-3)GalNAc
Outline: as §1

[20] = biological target: Neu5Ac(a2-6)Gal(b1-3)GlcNAc(b1-3)[Gal(b1-4)GlcNAc(b1-6)]Gal(b1-4)Glc
Outline: as §1

[21] = biological target: Neu5Ac(a2-6)Gal(b1-4)GlcNAc(b1-3)Gal(b1-4)GlcNAc(b1-3)Gal(b1-4)GlcNAc
Outline: as §1

[22] = biological target: Neu5Ac(a2-6)Gal(b1-4)GlcNAc(b1-3)Gal(b1-4)GlcNAc(b1-3)Gal(b1-4)GlcNAc(b1-2)Man(a1-3)[Neu5Ac(a2-6)Gal(b1-4)GlcNAc(b1-3)Gal(b1-4)GlcNAc(b1-3)Gal(b1-4)GlcNAc(b1-2)Man(a1-6)]GalNAc
Outline: as §1

[23] = biological target: Neu5Ac(a2-6)Gal(b1-4)GlcNAc(b1-3)Gal(b1-4)GlcNAc(b1-3)[Neu5Ac(a2-6)Gal(b1-4)GlcNAc(b1-3)Gal(b1-4)GlcNAc(b1-6)]GalNAc
Outline: as §1

[24] = biological target: Neu5Ac(a2-6)Gal(b1-4)GlcNAc(b1-6)[Gal(b1-3)GlcNAc(b1-3)]Gal(b1-4)Glc
Outline: as §1

[25] = biological target: Neu5Ac(a2-6)GalNAc(b1-4)GlcNAc
Outline: as §1

[26] = biological target: Neu5Ac(a2-8)Neu5Ac(a2-3)Gal(b1-4)GlcNAc
Outline: as §1

[27] = biological target: Neu5Ac(a2-8)Neu5Ac(a2-8)Neu5Ac
Outline: as §1

[28] = biological target: Neu5Gc(a2-3)Gal(b1-4)GlcNAc(b1-3)Gal(b1-4)GlcNAc(b1-2)Man(a1-3)[Neu5Gc(a2-3)Gal(b1-4)GlcNAc(b1-3)Gal(b1-4)GlcNAc(b1-2)Man(a1-6)]Man(b1-4)GlcNAc(b1-4)GlcNAc
Outline: as §1

B1: PkBDPgamma (Plasmodium knowlesi) (protein)
chain: SAINQIFLQNNVMDKCNDKRKRGERDWDCPTEKDVCIPDRRYQLCMMEITNLVDTDTHFHSDIIFRKSYSRRRLIYDVGGRGDLLLKKYNNVYSEDLCKDIKWSLQDFGDIIMGTDMEGIGYSLVVQNNLRSIFGTGTSAELDRKKWWNDHKKDIWKAMILSVKEKNRYSAWNCKEDVQIKVEPQIYRWIREWGRDYMSEFREQRRKLNEKCEDKLYYSTMLICTLPPCNNACKSYDEWITGKKKQWDVLSTKFSSVKKAQKIETENIARAYDILKQELNGFNEVTFENEINKRDKLYNYFCVCIVQEARKNTQENVKNVGSGVESKAPSSNPINEAVKSSSGEGKVQEDSAHRSVNEGEGKSSTNEADPGSQPGAAASGGGSGGGTGGGVDLAPQMLRELQETNAALQDVRELLRQQVKEITFLKNTVMECDACGGPLDRNLPPLAPLGPTGGWSHPQFEK
[1]
  glycan array binding signal (z-score): -0.243
[2]
  glycan array binding signal (z-score): -0.002
[3]
  glycan array binding signal (z-score): 0.897
[4]
  glycan array binding signal (z-score): -0.401
[5]
  glycan array binding signal (z-score): 0.128
[6]
  glycan array binding signal (z-score): -0.196
[7]
  glycan array binding signal (z-score): 2.27
[8]
  glycan array binding signal (z-score): -0.356
[9]
  glycan array binding signal (z-score): -0.084
[10]
  glycan array binding signal (z-score): -0.331
[11]
  glycan array binding signal (z-score): -0.371
[12]
  glycan array binding signal (z-score): -0.196
[13]
  glycan array binding signal (z-score): -0.276
[14]
  glycan array binding signal (z-score): 0.46
[15]
  glycan array binding signal (z-score): -0.241
[16]
  glycan array binding signal (z-score): 0.522
[17]
  glycan array binding signal (z-score): -0.073
[18]
  glycan array binding signal (z-score): 0.362
[19]
  glycan array binding signal (z-score): -0.323
[20]
  glycan array binding signal (z-score): -0.324
[21]
  glycan array binding signal (z-score): 0.015
[22]
  glycan array binding signal (z-score): 0.405
[23]
  glycan array binding signal (z-score): 0.922
[24]
  glycan array binding signal (z-score): 1.24
[25]
  glycan array binding signal (z-score): -0.045
[26]
  glycan array binding signal (z-score): 0.25
[27]
  glycan array binding signal (z-score): -0.324
[28]
  glycan array binding signal (z-score): 20.7
